Source: PubChem BioAssay (NCATS)
Results filed as inconclusive are left out. Entries that show only a call come without a potency. The source made the active and inactive calls. Unless noted, the call rests on the fitted dose curve; in most records, active means well fitted curve in the direction sought with a large enough effect; inconclusive means small, poorly fitted or top-dose-only effect, or another doubt; inactive means no such curve, though single readings can be large; an effect the other way counts as inactive or inconclusive.

Experiments:
[1] = qHTS profiling of the MIPE4 collection as inhibitors of Plasmodium falciparum (3D7) proliferation (AID 743344; call rule not given here); conditions: P. falciparum 3D7 in erythrocytes, SYBR Green DNA fluorescence, 72 h; at 28.5 µM
In short: (§1)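 Erythrocytes infected with P. falciparum (0.3% parasitemia, 2.5% hematocrit) incubated with compounds 72 h at 37 C, 5% CO2. Lysis with saponin/Triton buffer containing SYBR Green I, overnight at room temperature in the dark; DNA fluorescence (485/535 nm) normalised to 0.29 uM artemisinin and DMSO.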

[2] = qHTS profiling of the MIPE4 collection as inhibitors of Plasmodium falciparum (DD2) proliferation (AID 743345; call rule not given here); conditions: P. falciparum Dd2 in erythrocytes, SYBR Green DNA, 72 h; at 28.5 µM
In short: as §1

[3] = qHTS profiling of the MIPE4 collection as inhibitors of Plasmodium falciparum (DD2) proliferation (Rep 2) (AID 743346; call rule not given here); conditions: P. falciparum Dd2 in erythrocytes, SYBR Green DNA, 72 h; at 28.5 µM
In short: as §1

[4] = qHTS profiling of the MIPE4 collection as inhibitors of Plasmodium falciparum (HB3) proliferation (AID 743347; call rule not given here); conditions: P. falciparum HB3 in erythrocytes, SYBR Green DNA, 72 h; at 28.5 µM
In short: as §1

[5] = Primary qHTS to identify inhibitors of SARS-CoV-2 cell entry (AID 1645846; calls by dose curve; further: nearly all actives have a fitted effect of over 45% in size; further: potency means the concentration at half of the fitted maximal effect); conditions: SARS-CoV-2 pseudovirus cell entry assay, luminescence; activity change, negative = inhibition: at 57.1 µM (top of the series) unless noted
In short: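 Luminescence readout (Bright-Glo luciferase) 48 h after pseudoparticle addition. HEK293-ACE2 cells, 1500/well; compound pre-incubation 1 h; Normalized to spike PP and bald PP.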

[6] = target: Rap guanine nucleotide exchange factor 3 (Homo sapiens) (UniProt O95398); experiment: Confirmatory qHTS for antagonist of cAMP-regulated guanine nucleotide exchange factor 3 (EPAC1) (AID 1645880); further: nearly all actives have a fitted effect of over 55% in size; further: potency means the concentration at half of the fitted maximal effect
Rap guanine nucleotide exchange factor 3 (Homo sapiens), sequence (O95398 whole entry, looked up): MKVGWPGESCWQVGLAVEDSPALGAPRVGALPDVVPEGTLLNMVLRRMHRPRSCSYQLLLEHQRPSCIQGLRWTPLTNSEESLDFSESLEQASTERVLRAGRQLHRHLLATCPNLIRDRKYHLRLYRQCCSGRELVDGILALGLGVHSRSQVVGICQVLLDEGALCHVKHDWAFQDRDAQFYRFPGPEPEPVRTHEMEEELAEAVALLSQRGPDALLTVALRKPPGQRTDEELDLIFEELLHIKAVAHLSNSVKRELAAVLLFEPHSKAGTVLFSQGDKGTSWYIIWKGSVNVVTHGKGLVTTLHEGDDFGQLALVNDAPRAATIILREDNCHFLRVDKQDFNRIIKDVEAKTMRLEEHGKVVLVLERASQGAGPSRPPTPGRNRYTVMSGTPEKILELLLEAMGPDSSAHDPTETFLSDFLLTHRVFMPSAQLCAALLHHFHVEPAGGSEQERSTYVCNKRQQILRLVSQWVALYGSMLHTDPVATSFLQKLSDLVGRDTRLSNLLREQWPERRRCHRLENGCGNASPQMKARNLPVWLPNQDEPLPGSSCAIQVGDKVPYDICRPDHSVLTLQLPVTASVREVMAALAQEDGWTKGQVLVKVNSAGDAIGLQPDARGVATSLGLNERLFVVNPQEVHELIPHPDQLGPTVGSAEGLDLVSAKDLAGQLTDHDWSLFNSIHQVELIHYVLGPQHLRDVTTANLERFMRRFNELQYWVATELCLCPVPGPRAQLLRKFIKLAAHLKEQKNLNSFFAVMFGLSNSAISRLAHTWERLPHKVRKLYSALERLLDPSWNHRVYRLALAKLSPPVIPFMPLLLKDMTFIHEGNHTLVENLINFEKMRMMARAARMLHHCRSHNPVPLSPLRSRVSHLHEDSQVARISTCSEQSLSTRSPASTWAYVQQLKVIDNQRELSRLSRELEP
In short: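 Nucleotide exchange uses 100 nM EPAC1, 250 nM RAP1B-BODIPY-GDP and 50 uM GDP, with compounds in a concentration-titration series. After 5 min at room temperature, fluorescence (480 nm ex/540 nm em) is read every 5 min for 30 min. Data are normalized to control ATA and DMSO.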

[7] = target: Rap guanine nucleotide exchange factor 3 (Homo sapiens) (UniProt O95398); experiment: Confirmatory qHTS for agonist of cAMP-regulated guanine nucleotide exchange factor 3 (EPAC1) (AID 1645881);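 further: EPAC1 catalysed release of BODIPY-GDP from Rap1B seen as fluorescence loss; nearly all actives have a fitted effect of over 75% in size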
[8] = target: Rap guanine nucleotide exchange factor 4 (Homo sapiens) (UniProt Q8WZA2); experiment: Confirmatory qHTS for agonist of cAMP-regulated guanine nucleotide exchange factor 4 (EPAC2) (AID 1645884);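 further: nucleotide exchange releases bodipy-GDP from Rap1 and this lowers its fluorescence; nearly all actives have a fitted effect of over 65% in size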
Rap guanine nucleotide exchange factor 4 (Homo sapiens), sequence (Q8WZA2 whole entry, looked up): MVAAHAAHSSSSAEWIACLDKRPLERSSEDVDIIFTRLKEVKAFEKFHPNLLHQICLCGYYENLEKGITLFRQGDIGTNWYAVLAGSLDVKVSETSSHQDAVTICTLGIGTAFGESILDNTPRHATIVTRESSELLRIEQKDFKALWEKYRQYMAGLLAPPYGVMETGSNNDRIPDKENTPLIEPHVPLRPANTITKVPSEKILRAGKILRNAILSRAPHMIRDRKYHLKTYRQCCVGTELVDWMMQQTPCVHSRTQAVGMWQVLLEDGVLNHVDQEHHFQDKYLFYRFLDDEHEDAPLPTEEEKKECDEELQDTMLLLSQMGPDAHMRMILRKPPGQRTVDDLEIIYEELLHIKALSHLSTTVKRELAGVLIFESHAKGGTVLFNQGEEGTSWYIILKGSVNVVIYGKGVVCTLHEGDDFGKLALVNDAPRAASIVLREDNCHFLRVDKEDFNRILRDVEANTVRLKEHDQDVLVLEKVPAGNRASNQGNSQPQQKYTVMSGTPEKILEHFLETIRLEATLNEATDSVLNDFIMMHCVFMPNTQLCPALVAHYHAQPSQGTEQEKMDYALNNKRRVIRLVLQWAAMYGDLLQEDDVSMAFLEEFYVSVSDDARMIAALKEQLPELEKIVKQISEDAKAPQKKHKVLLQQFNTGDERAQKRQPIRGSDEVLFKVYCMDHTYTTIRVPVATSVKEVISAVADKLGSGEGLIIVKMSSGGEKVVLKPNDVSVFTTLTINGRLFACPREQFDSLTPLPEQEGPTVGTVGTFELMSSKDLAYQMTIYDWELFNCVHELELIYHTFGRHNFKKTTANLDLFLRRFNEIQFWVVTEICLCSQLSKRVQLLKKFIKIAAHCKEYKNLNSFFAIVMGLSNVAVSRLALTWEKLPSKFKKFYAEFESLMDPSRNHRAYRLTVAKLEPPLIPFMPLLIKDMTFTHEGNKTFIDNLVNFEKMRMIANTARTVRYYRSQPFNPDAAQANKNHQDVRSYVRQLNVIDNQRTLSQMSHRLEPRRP

[9] = target: Rap guanine nucleotide exchange factor 4 (Homo sapiens) (UniProt Q8WZA2); experiment: Confirmatory qHTS for antagonist of cAMP-regulated guanine nucleotide exchange factor 4 (EPAC2) (AID 1645885); further: nearly all actives have a fitted effect of over 25% in size; further: potency means the concentration at half of the fitted maximal effect
[10] = target: Rap guanine nucleotide exchange factor 3 (Homo sapiens) (UniProt O95398); experiment: Counterscreen qHTS for antagonist of cAMP-regulated guanine nucleotide exchange factor 3 (EPAC1) (AID 1645888);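 further: fluorescence loss as bound BODIPY-GDP is released from Rap1B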
In short: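 Rap1B-BODIPY-GDP 250 nM + GDP 50 uM; cpds 7-pt, final 9.74 nM–152 uM (activator mode) or from 7.32 nM upwards (inhibitor mode); RT; FI 480/540 nm at 5 and 30 min, then ± cAMP, reread.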

[11] = Primary qHTS for inhibitors of nuclear receptor binding SET domain protein 2 (NSD2) in an isogenic RCH-ACV NSD2 p.E1099K mutant (9B) (AID 1645876); further: nearly all actives have a fitted effect of over 70% in size; further: potency means the concentration at half of the fitted maximal effect
[12] = Primary qHTS for inhibitors of nuclear receptor binding SET domain protein 2 (NSD2) in an RCH-ACV wild type WT cells (2C) (AID 1645877); further: nearly all actives have a fitted effect of over 70% in size; further: potency means the concentration at half of the fitted maximal effect
[13] = target: Glutathione peroxidase 1 (Homo sapiens) (UniProt P07203); experiment: Primary qHTS Assay for Inhibitors of Recombinant Selenoprotein Glutathione Peroxidase 1 (GPX1) (AID 1845191); further: nearly all actives have a fitted effect of over 65% in size
Glutathione peroxidase 1 (Homo sapiens), sequence (P07203 whole entry, looked up): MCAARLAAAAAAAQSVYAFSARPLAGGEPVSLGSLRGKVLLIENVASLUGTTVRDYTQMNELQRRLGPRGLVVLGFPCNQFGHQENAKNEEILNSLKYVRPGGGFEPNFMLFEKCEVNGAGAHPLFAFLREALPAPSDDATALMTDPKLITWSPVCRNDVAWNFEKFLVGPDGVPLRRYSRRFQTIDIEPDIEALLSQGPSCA
In short: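 10 nM GPX1 + cpd, 30 min RT; start w/ 1 mM GSH, 0.5 mM cumene hydroperoxide, 0.5 mM NADPH, 100 nM GR, 0.01% BSA; buffer 50 mM Tris-HCl pH 7.5, 2 mM EDTA, 150 mM NaCl; Fl 340/450, 0 & 15 min.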

CN1CCN(c2ncc(-c3cc(Cl)cc(Cl)c3Cl)c(N)n2)CC1
parasite growth, % of DMSO control [1]: 53.8% | parasite growth remaining, % of DMSO control (lower = more inhibition) [2]: 75.6% | parasite growth, % of control (lower = inhibition) [3]: 39.8% | growth, % of control [4]: 81.9%

O=C(NCc1ccccc1)c1csc(Nc2ccncn2)n1
parasite growth, % of DMSO control [1]: 30.1% | parasite growth, % of control (lower = inhibition) [3]: 36.6% | growth, % of control [4]: 31.7%

CN(Cc1ccc(/C=C/C(=O)NO)cc1)CC12CC3CC(CC(C3)C1)C2
Potency [5]: 5.01 µM (active)

COc1ccc(-n2c(O)c(/C=C3\C=Nc4ccc(Br)cc43)c(=O)[nH]c2=O)c(OC)c1
Potency [6]: 37.9 µM (active) | Potency [7]: inactive | Potency [8]: inactive | Potency [9]: inactive | outcome [10]: inactive

COc1cc2ncnc(Nc3cccc(Cl)c3F)c2cc1OC(=O)N1CCN(C)C[C@H]1C
activity change, negative = inhibition [5]: -27.8%

Cc1cc(/C=C2\C(=O)NC(=O)N(c3ccc(Cl)cc3)C2=O)c(C)n1-c1sc2c(c1C#N)CCCC2
Potency [6]: 11.2 µM (active) | Potency [7]: inactive | activation [8]: 3.87% [at 17.1 µM, percent relative to cAMP agonist control] (inactive) | activity change, negative = inhibition [9]: -14.9% [at 12.7 µM] (inactive) | activity change, negative = inhibition [10]: -13.5% [at 30.8 µM] (inactive)

Cc1ccc(N2C(=O)NC(=O)/C(=C\c3cc(C)n(-c4sc5c(c4C#N)CCCC5)c3C)C2=O)cc1
Potency [6]: 16.9 µM (active) | Potency [7]: inactive | Potency [8]: inactive | Potency [9]: inactive

CCCSc1nc2ccccc2c(=O)n1-c1ccccc1OC
Potency [6]: inactive | Potency [7]: inactive | Potency [8]: inactive | activity change, negative = inhibition [9]: 34.1% [at 12.7 µM] (inactive) | outcome [10]: inactive

CCOC(=O)[C@]12Cc3cc(C)ccc3[C@H]1N(Cc1ccccc1)C(=O)c1ccccc12
Potency [6]: inactive | Potency [7]: inactive | Potency [8]: inactive | Potency [9]: inactive

N/C(=N\N=C/c1ccc(-c2ccc(O)c(C(=O)O)c2)o1)N[N+](=O)[O-]
Potency [6]: 4.78 µM (active) | Potency [7]: inactive | Potency [8]: inactive

CCOC(=O)[C@]12Cc3cc(N(C)C)ccc3[C@H]1N(Cc1ccccc1)C(=O)c1ccccc12
Potency [6]: inactive | Potency [7]: inactive

CC(C)C(=O)OCC(=O)[C@@]12O[C@H](C3CCCCC3)O[C@@H]1C[C@H]1[C@@H]3CCC4=CC(=O)C=C[C@]4(C)[C@H]3[C@@H](O)C[C@@]12C
activity change, negative = inhibition [5]: -13.1%

COC(=O)[C@]12CCC(C)(C)C[C@@H]1[C@@H]1C(=O)C=C3[C@]4(C)C=C(C#N)C(=O)C(C)(C)[C@@H]4CC[C@@]3(C)[C@]1(C)CC2
Potency [11]: 0.461 µM (active) | Potency [12]: 0.326 µM (active)

CCCCn1c(NS(=O)(=O)c2ccc(C)cc2)c(C(=O)OCC)c2nc3ccccc3nc21
Potency [6]: 75.7 µM (active) | Potency [7]: inactive | Potency [8]: inactive | Potency [9]: 23.9 µM (active)

N#CC(C#N)=NNc1ccc(S(N)(=O)=O)cc1
Potency [6]: 44.7 µM (active) | Potency [7]: inactive | activation [8]: 3.48% [at 17.1 µM, percent relative to cAMP agonist control] (inactive) | activity change, negative = inhibition [9]: 1.67% [at 12.7 µM] (inactive) | activity change, negative = inhibition [10]: -8.77% [at 30.8 µM] (inactive)

CN(C)CC(C(=O)Cc1ccccc1)c1ccccc1 (stereo unspecified)
Potency [6]: inactive | Potency [7]: inactive | Potency [8]: inactive | Potency [9]: inactive

CCOC(=O)[C@]12Cc3cc(Cl)ccc3[C@H]1N(C1CCCCC1)C(=O)c1ccccc12
Potency [6]: inactive | Potency [7]: inactive | Potency [8]: inactive | Potency [9]: inactive

CCOC(=O)[C@]12Cc3ccsc3[C@H]1N(Cc1ccccc1)C(=O)c1ccccc12
Potency [6]: inactive | Potency [7]: inactive | Potency [8]: inactive

COC(=O)C1C2c3ccccc3C(c3ccccc32)C1(C)C(=O)OC (stereo unspecified)
Potency [6]: inactive | Potency [7]: inactive | activation [8]: 9.42% [at 17.1 µM, percent relative to cAMP agonist control] (inactive)

Nc1c(C(=O)Nc2ccc(Br)cc2F)sc2nc3c(cc12)N1CCC3CC1
Potency [6]: inactive | Potency [7]: inactive | Potency [8]: inactive | activity change, negative = inhibition [9]: -17.9% [at 12.7 µM] (inactive) | outcome [10]: inactive

c1cc2c(cc1C1OC[C@@H]3C(c4ccc5c(c4)OCO5)OC[C@H]13)OCO2 (stereo partly specified)
Potency [11]: inactive | Potency [12]: inactive | Potency [13]: inactive

COc1cccc(-n2c(/C=C/c3ccc(O)c(O)c3)nc3ccccc3c2=O)c1
Potency [6]: 31.6 µM (active) | Potency [7]: inactive | activation [8]: 9.04% [at 17.1 µM, percent relative to cAMP agonist control] (inactive) | activity change, negative = inhibition [9]: -22.6% [at 12.7 µM] (inactive) | activity change, negative = inhibition [10]: 2.65% [at 30.8 µM] (inactive)

CCOC(=O)[C@]12Cc3cc(C)ccc3[C@H]1N(C1CCCCC1)C(=O)c1ccccc12
Potency [6]: inactive | Potency [7]: inactive | activation [8]: 4.83% [at 17.1 µM, percent relative to cAMP agonist control] (inactive) | activity change, negative = inhibition [9]: -27.9% [at 12.7 µM] (inactive)

COC[C@@H]1OC(=O)c2coc3c2[C@]1(C)C1=C(C3=O)[C@H]2CC[C@H](O)[C@@]2(C)C[C@@H]1OC(C)=O
Potency [11]: 0.82 µM (active) | Potency [12]: 0.651 µM (active)

COC(=O)c1cn(Cc2ccc(F)cc2)c2ccccc12
Potency [6]: inactive | Potency [7]: inactive | Potency [8]: inactive | Potency [9]: inactive | outcome [10]: inactive

O=C1NC(=O)N(Cc2ccccc2)C(=O)/C1=C/C=C/c1ccco1
Potency [6]: 44.7 µM (active) | Potency [7]: inactive | activation [8]: 4.26% [at 17.1 µM, percent relative to cAMP agonist control] (inactive) | activity change, negative = inhibition [9]: -1.14% [at 12.7 µM] (inactive)

COc1ccc(C(SCC(NC(=O)OCc2ccccc2)C(=O)O)c2ccc(OC)cc2)cc1 (stereo unspecified)
Potency [6]: inactive | Potency [7]: inactive | Potency [8]: inactive | Potency [9]: inactive | outcome [10]: inactive
